This is part of a sample that, as a whole, favours compounds with a hit. Of some 79,000 tested, about 15% had one in any assay. Unmarked numbers belong to inactive results. Active and inactive are the calls of the source. Cut-off read from the data, not from the text of the source: active = growth inhibition above about 70%; inactive = the rest.

The first assay can be described thus: NCI Yeast Anticancer Drug Screen. Data for the rad50 strain (AID 155).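 Note: 0% = growth of vehicle-only cultures of the same strain.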 The settings on record: S. cerevisiae rad50 strain growth inhibition; at 3.7 µM; active compounds read high. The method in brief: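 Readout: growth inhibition relative to vehicle-treated cultures. Compound exposure was carried out in a genetically defined yeast strain deficient in DNA damage repair.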
With `C/C(=N\NC(=S)SCc1ccccc1)c1ccccn1`, the growth inhibition was 22%.

`CC[C@@]1(O)C(=O)OCc2c1cc1n(c2=O)Cc2cc3c(N)cccc3nc2-1`: the growth inhibition is 87% (active).

Consider `CN(C)c1ccc(Sc2ccc3nc(N)nc(N)c3c2)cc1`, for which the growth inhibition is 7%.

With `CC(=O)OCCOCNC(=S)N/N=C(\C)c1cnccn1`, the growth inhibition is -1%.

Take `COc1ccc(C2c3cc4c(cc3OC(C)(O)C2C)OCO4)c(OC)c1` (stereo not drawn): the growth inhibition is 1%.

Regarding `COc1cc(C2SCC(=O)N2c2ccc(-c3ccc(-n4c(-c5ccccc5)nc5ccccc5c4=O)cc3)cc2)cc(OC)c1OC` (stereo not drawn), the growth inhibition was 2%.

Take `COc1ccc(Br)c(C(=O)Sc2nnnn2-c2cccc(Cl)c2)c1`: the growth inhibition is 21%.

For the compound `O=C(NNc1ccnc2cc(Cl)ccc12)/C(=C\c1ccccc1Cl)NC(=O)c1ccccc1`, the growth inhibition was 4%.

As for `CSC(=S)Nc1cccc(C)n1`, the growth inhibition was -4%.

With `O=C(/C=C\c1ccc(Cl)cc1Cl)c1cccs1`, the growth inhibition is -2%.

Take `COc1ccc(-c2cn(-c3ccc(I)cc3)c3ncnc(N)c23)cc1`: the growth inhibition was -2%.

Consider `CN(C)c1ccc(C(C#N)=C(C#N)C#N)cc1`, for which the growth inhibition is -8%.

Consider `COc1cc(/C=C2\CCc3ccccc3C2=O)cc(OC)c1OC`, for which the growth inhibition is -3%.

For `CC(C)/C(Cl)=N\OC(=O)Nc1cccc(Cl)c1`, the growth inhibition was -5%.

Regarding `CC1(C)[C@@H]2CC[C@]1(C)[C@H](OC(=O)CSC#N)C2`, the growth inhibition is 1%.

For the compound `NNC(=O)CCc1ccc2ccc3ccccc3c2c1`, the growth inhibition is -4%.

With `COc1ccc(/C(C)=N/OC(=O)c2c(-c3ccccc3Cl)noc2C)cc1CN1CCOCC1`, the growth inhibition is -28%.

Consider `C=CC(C)(O)CCC1C(=C)C(O)CC2C(C)(C)CCCC12C` (stereo not drawn), for which the growth inhibition is 19%.

Regarding `S=C(Nc1ccc(Cl)c(Cl)c1)SCc1ccc2c(c1)OCO2`, the growth inhibition is 40%.

Take `COc1cc(C2C3=C(COC3=O)Oc3cc4c(cc32)OCO4)ccc1O` (stereo not drawn): the growth inhibition was 5%.

`S=C(Nc1ccc(Cl)cc1)SC1CCCCC1`: the growth inhibition was 9%.

Take `Nc1nc(-c2cccnc2)cc(-c2cc(-c3cccnc3)nc(N)n2)n1`: the growth inhibition was 5%.

As to `COC1=CC(=O)C2C(C1=O)C(c1ccc(Cl)cc1)[C@@H]2C` (stereo partly drawn), the growth inhibition is 12%.

With `c1ccc(-c2nc3cccnc3s2)cc1`, the growth inhibition is 9%.

As to `O=[N+]([O-])c1cc(CCl)ccc1CCl`, the growth inhibition was 20%.

As to `COc1ccc(/C=C2\SC(=S)N(/C=C/c3nc4ccccc4[nH]c3=O)C2=O)cc1OC`, the growth inhibition was -5%.

As to `CCCN(CCC)CC(O)c1cc(-c2ccc(Cl)cc2)nc2c(C)c(Cl)ccc12` (stereo not drawn), the growth inhibition is 7%.

In the case of `O=C(Nc1ccccc1)OCCc1ccc(Cl)c(Cl)c1`, the growth inhibition was 13%.

On to `CC(O)C(O)C(O)C(/C=N\Nc1ccccc1)=N/Nc1ccccc1` (stereo not drawn), for which the growth inhibition was 5%.

Consider `C#CCCCc1ccccc1`, for which the growth inhibition was -45%.

As for `CC(=O)Cc1ccc[cH-]1.[Fe+2].c1cc[cH-]c1`, the growth inhibition was 24%.

With `Cc1cc(I)ccc1N`, the growth inhibition was -13%.

For the compound `FC(F)(F)c1cc(NC(=S)N2c3ccccc3-n3cccc3C2c2cccnc2)cc(C(F)(F)F)c1` (stereo not drawn), the growth inhibition was -3%.

Turning to `CC(C)(CN1CCCCC1)C(=O)CC(SCCS(=O)(=O)O)c1ccc(Br)cc1` (stereo not drawn), the growth inhibition is -5%.

For `C[Si](C)(C)CNC(=O)OCc1ccccc1`, the growth inhibition was -10%.

Turning to `CC(C(=O)N1C(=O)N(C(=O)[C@H](C)C(O)c2ccccc2)[C@H](c2ccccc2)[C@H]1c1ccccc1)[C@@H](O)c1ccccc1` (stereo partly drawn), the growth inhibition was -15%.

For `Oc1cccc2c(Cl)ccnc12`, the growth inhibition is 100% (active).

`O=C1C=CC(=C(c2ccccc2)c2ccccc2)c2ccccc21`: the growth inhibition was 7%.

Regarding `S=C(S)NN1CCOCC1`, the growth inhibition was 57%.

The assay is the same for the next values; noted with them: S. cerevisiae rad50 strain growth inhibition; at 5.0 µM (retest, dose inferred, filed as 0.5); active compounds read high.
Take `C/C(=N\NC(=S)SCc1ccccc1)c1ccccn1`: the growth inhibition was 8%.

As for `CC[C@@]1(O)C(=O)OCc2c1cc1n(c2=O)Cc2cc3c(N)cccc3nc2-1`, the growth inhibition was 81% (active).

On to `CN(C)c1ccc(Sc2ccc3nc(N)nc(N)c3c2)cc1`, for which the growth inhibition was 41%.

`CC(=O)OCCOCNC(=S)N/N=C(\C)c1cnccn1`: the growth inhibition is -25%.

With `COc1ccc(C2c3cc4c(cc3OC(C)(O)C2C)OCO4)c(OC)c1` (stereo not drawn), the growth inhibition was 2%.

On to `COc1cc(C2SCC(=O)N2c2ccc(-c3ccc(-n4c(-c5ccccc5)nc5ccccc5c4=O)cc3)cc2)cc(OC)c1OC` (stereo not drawn), for which the growth inhibition was -1%.

Consider `COc1ccc(Br)c(C(=O)Sc2nnnn2-c2cccc(Cl)c2)c1`, for which the growth inhibition is 42%.

Consider `O=C(NNc1ccnc2cc(Cl)ccc12)/C(=C\c1ccccc1Cl)NC(=O)c1ccccc1`, for which the growth inhibition is -11%.

Regarding `CSC(=S)Nc1cccc(C)n1`, the growth inhibition was 88% (active).

Take `O=C(/C=C\c1ccc(Cl)cc1Cl)c1cccs1`: the growth inhibition is 0%.

For the compound `COc1ccc(-c2cn(-c3ccc(I)cc3)c3ncnc(N)c23)cc1`, the growth inhibition was 4%.

For `CN(C)c1ccc(C(C#N)=C(C#N)C#N)cc1`, the growth inhibition was -127%.

As for `COc1cc(/C=C2\CCc3ccccc3C2=O)cc(OC)c1OC`, the growth inhibition was 15%.

For `CC(C)/C(Cl)=N\OC(=O)Nc1cccc(Cl)c1`, the growth inhibition is 8%.

As for `CC1(C)[C@@H]2CC[C@]1(C)[C@H](OC(=O)CSC#N)C2`, the growth inhibition is -5%.

For the compound `NNC(=O)CCc1ccc2ccc3ccccc3c2c1`, the growth inhibition is -13%.

Consider `COc1ccc(/C(C)=N/OC(=O)c2c(-c3ccccc3Cl)noc2C)cc1CN1CCOCC1`, for which the growth inhibition was 63%.

For the compound `C=CC(C)(O)CCC1C(=C)C(O)CC2C(C)(C)CCCC12C` (stereo not drawn), the growth inhibition is 36%.

As to `S=C(Nc1ccc(Cl)c(Cl)c1)SCc1ccc2c(c1)OCO2`, the growth inhibition is 52%.

In the case of `COc1cc(C2C3=C(COC3=O)Oc3cc4c(cc32)OCO4)ccc1O` (stereo not drawn), the growth inhibition is 95% (active).

Consider `S=C(Nc1ccc(Cl)cc1)SC1CCCCC1`, for which the growth inhibition is 12%.

As for `Nc1nc(-c2cccnc2)cc(-c2cc(-c3cccnc3)nc(N)n2)n1`, the growth inhibition was 1%.

Regarding `COC1=CC(=O)C2C(C1=O)C(c1ccc(Cl)cc1)[C@@H]2C` (stereo partly drawn), the growth inhibition is 4%.

On to `c1ccc(-c2nc3cccnc3s2)cc1`, for which the growth inhibition is 5%.

With `O=[N+]([O-])c1cc(CCl)ccc1CCl`, the growth inhibition is -3%.

For `COc1ccc(/C=C2\SC(=S)N(/C=C/c3nc4ccccc4[nH]c3=O)C2=O)cc1OC`, the growth inhibition was -12%.

Take `CCCN(CCC)CC(O)c1cc(-c2ccc(Cl)cc2)nc2c(C)c(Cl)ccc12` (stereo not drawn): the growth inhibition was 34%.

As to `O=C(Nc1ccccc1)OCCc1ccc(Cl)c(Cl)c1`, the growth inhibition was 0%.

As to `CC(O)C(O)C(O)C(/C=N\Nc1ccccc1)=N/Nc1ccccc1` (stereo not drawn), the growth inhibition is 19%.

For the compound `C#CCCCc1ccccc1`, the growth inhibition is -13%.

Take `CC(=O)Cc1ccc[cH-]1.[Fe+2].c1cc[cH-]c1`: the growth inhibition was -14%.

On to `Cc1cc(I)ccc1N`, for which the growth inhibition is 50%.

With `FC(F)(F)c1cc(NC(=S)N2c3ccccc3-n3cccc3C2c2cccnc2)cc(C(F)(F)F)c1` (stereo not drawn), the growth inhibition is 10%.

For `CC(C)(CN1CCCCC1)C(=O)CC(SCCS(=O)(=O)O)c1ccc(Br)cc1` (stereo not drawn), the growth inhibition is 13%.

For `C[Si](C)(C)CNC(=O)OCc1ccccc1`, the growth inhibition is -1%.

Turning to `CC(C(=O)N1C(=O)N(C(=O)[C@H](C)C(O)c2ccccc2)[C@H](c2ccccc2)[C@H]1c1ccccc1)[C@@H](O)c1ccccc1` (stereo partly drawn), the growth inhibition was -5%.

In the case of `Oc1cccc2c(Cl)ccnc12`, the growth inhibition was 99% (active).

On to `O=C1C=CC(=C(c2ccccc2)c2ccccc2)c2ccccc21`, for which the growth inhibition is 25%.

As to `S=C(S)NN1CCOCC1`, the growth inhibition is 89% (active).

The values above are taken from PubChem BioAssay (NCI).
